# Measurements: paper PMC5540273 (PLoS ONE, 2017)
# System: ITK
# Conditions: concentration: 1 μM, replicates: in singlicate; n = 1
# 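Further: KINOMEscan kinase panel screen.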
row,SMILES,%Inh [%]
1,N#Cc1ccc(-c2cc(-c3c[nH]nc3-c3ccccn3)ccn2)cc1 [GW693028],9
2,CCc1ccnc(/C=C/c2n[nH]c3cc(Sc4ccccc4C(=O)NC)ccc23)c1,1
3,Cc1cccc(-c2nc(Nc3ccc4ncsc4c3)c3ccccc3n2)n1 [GW867588],30
4,O=C1NC(=O)C(N2CCc3ccccc32)=C1c1cccc(Cl)c1 [SB-408010],15
5,NS(=O)(=O)c1cccc(-c2ccc3ncc(N4CCOCC4)nc3c2)c1 [GSK1535721],3
6,CN1c2ccc(CNc3ccc(F)cc3)cc2-c2c(cnn2C)S1(=O)=O,0
7,Cn1ccc2ncnc(Oc3ccc(NC(=O)Nc4ccncc4)c(Cl)c3)c21,0
8,COc1cc(Nc2nccc(N3CCC(NC(=O)c4cccc(NC(C)=O)c4)C3)n2)cc(OC)c1OC (stereo not drawn) [GSK1379754],6
9,CSc1ccc(-c2cc3ncnc(SCC(=O)O)c3s2)cc1,0
10,CC(C)(C)n1cnc2c(N)ncnc21 [SKF-97359],4
11,Cc1nnc(-c2ccc(C)c(-c3ccc(C(=O)Nc4ccc(NS(C)(=O)=O)cc4)cc3)c2)o1 [GW702865],0
12,COc1ccc(S(=O)(=O)NC2CCN(c3cc(C)nc(Nc4cccc(C#N)c4)n3)CC2)cc1.O=C(O)C(F)(F)F [GSK1653539],10
13,Cc1c2ccc(N(C)c3ccnc(Nc4cccc(S(N)(=O)=O)c4)n3)cc2nn1Cc1ccccc1.Cl.Cl [GW787226],0
14,COc1cc2c(cc1OC[C@@H](O)CO)ncc1c3ccc(C#N)cc3[nH]c21,13
15,O=C(NCCCN1CCOCC1)c1cccc(Nc2nccc(Nc3ccc(Oc4ccccc4)cc3)n2)c1 [GW663929],0
16,Cc1ccc(NC(=O)c2ccnc(N3CCN(C)CC3)c2)cc1-c1ccc(C(=O)NCC2CC2)cc1 [GW775604],0
17,O=C(Nc1n[nH]c2cc(-c3cccc(F)c3)ccc12)C1CC1 [SB-735464],0

row,SMILES,%Inh [%]
1,COc1ccc(Nc2nccc(N3CCC(NC(=O)Nc4cccc(C(C)=O)c4)C3)n2)cc1 (stereo not drawn) [GSK1379731],14
2,COCCNC(=O)c1ccc(-c2cc(C(=O)NC3CC3)cc(F)c2C)cc1 [GW868318],8
3,COc1ccc(CNC(=O)NC2CCN(c3ccnc(Nc4ccc(OC)cc4)n3)C2)cc1 (stereo not drawn) [GSK1379727],7
4,Nc1nccc(-c2c(-c3ccc(F)cc3)ncn2C2CCN(CC(F)(F)F)CC2)n1 [SB-236560],0
5,O=C(NCCNc1ccnc(Nc2ccc(F)cc2)n1)Nc1ccccc1F [GSK1379880],30
6,O=C(Nc1cccc(-c2nn3ncccc3c2-c2ccnc(Nc3cccc(C(F)(F)F)c3)n2)c1)c1c(F)cccc1F [GSK299495],23
7,COc1ccc(Nc2ncc(C#N)c(Nc3ccccc3C(N)=O)n2)cc1N1CCN(C)CC1.Cl [GSK1558669],99.8
8,O=c1cc(N2CCOCC2)nc2n(Cc3cccc4ccccc34)ccn12 [GSK2333389],21
9,Fc1ccc(-c2ncn(CCCN3CCOCC3)c2-c2ccccn2)cc1 [SB-211742],0
10,CN1c2ccc(NCc3ccc(F)cc3)cc2-c2c(cnn2C)S1(=O)=O,0
11,Nc1nc(-c2ccc3c(N)n[nH]c3c2)cc(N2CCCC2)n1 [GSK2227430],0
12,[2H]C([2H])(c1cccc(C(F)(F)F)c1C)n1ccn2c(=O)nc(N3CCOCC3)cc12 [GSK2336394],17
13,COc1cc2ncn(-c3cc(OCc4sccc4Cl)c(C(N)=O)s3)c2cc1OC [GSK448459],12
14,COc1cc2c(cc1OCCN1CCN(C)CC1)ncc1c3ccc(C#N)cc3[nH]c21,38
15,Cc1nnc(-c2ccc3occ(-c4ccc(C(C)O)cc4)c3c2)o1 (stereo not drawn),14
16,Cn1cc(-c2ccc3c(c2)CCN3C(=O)Cc2ccccc2Cl)c2c(N)ncnc21 [GSK2608885],4
